# Source: PubChem (Broad Institute)
# ERAP1 HTS inh: human ERAP1 aminopeptidase inhibitors, primary screen, biochemical, single point, plate reader | inhibition, % at 10.7 µM | AID 652197, 2013 | recombinant ERAP1, Leu-AMC fluorescence, 60 min | Endoplasmic reticulum aminopeptidase 1 (Homo sapiens), Q9NZ08 | actives 0.15% (n = 340,000);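 active means mean replicate inhibition of at least 30%, or all replicates individually reaching that 30% level; inactive means mean below 30% and not every replicate reaching it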
# Target sequence (Q9NZ08 whole entry, looked up): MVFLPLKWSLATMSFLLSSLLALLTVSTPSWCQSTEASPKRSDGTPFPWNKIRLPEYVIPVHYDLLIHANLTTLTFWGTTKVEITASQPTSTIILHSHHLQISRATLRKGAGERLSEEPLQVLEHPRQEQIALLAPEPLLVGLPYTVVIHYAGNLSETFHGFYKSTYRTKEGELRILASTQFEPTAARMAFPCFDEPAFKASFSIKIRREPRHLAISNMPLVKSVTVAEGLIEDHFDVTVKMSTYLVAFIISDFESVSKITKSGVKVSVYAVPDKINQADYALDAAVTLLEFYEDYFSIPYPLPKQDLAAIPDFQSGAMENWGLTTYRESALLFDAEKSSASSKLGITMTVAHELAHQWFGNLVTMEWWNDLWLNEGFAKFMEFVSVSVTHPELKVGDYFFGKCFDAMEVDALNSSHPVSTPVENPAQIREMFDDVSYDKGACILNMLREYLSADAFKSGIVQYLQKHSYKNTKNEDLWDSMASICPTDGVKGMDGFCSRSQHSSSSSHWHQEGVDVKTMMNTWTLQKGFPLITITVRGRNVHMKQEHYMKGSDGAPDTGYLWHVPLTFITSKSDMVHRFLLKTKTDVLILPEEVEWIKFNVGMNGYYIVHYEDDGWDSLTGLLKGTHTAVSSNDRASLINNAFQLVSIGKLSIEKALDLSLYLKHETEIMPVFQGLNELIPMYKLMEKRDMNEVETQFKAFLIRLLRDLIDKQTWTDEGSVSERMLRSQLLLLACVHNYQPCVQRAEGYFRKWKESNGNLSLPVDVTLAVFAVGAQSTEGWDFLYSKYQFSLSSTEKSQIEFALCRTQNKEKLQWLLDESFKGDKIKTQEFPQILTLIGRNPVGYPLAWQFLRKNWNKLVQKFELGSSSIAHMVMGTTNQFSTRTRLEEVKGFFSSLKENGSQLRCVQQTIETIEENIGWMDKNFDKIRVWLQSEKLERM
# F508del corr: F508del CFTR correction, initial screen, CFBE line, single point; CFBE cells, YFP halide quenching; stimulated with forskolin plus potentiator P3; % fluorescence drop versus neutral controls; activity (quench increase), % at 7.58 µM; actives 0.36% (n = 350,000); AID 720511, 2013;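 active means mean added fluorescence quench of at least 8% versus neutral control, with both replicates also reaching 8%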;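 further: cells transiently co-express mutant CFTR-F508del with the halide-sensitive YFP; corrector assay measuring rescue of mutant channel to the surface after 24 h compound exposure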
# ARNT-TACC3 inh: disruptors of ARNT/TACC3 protein interaction, primary screen, biochemical, AlphaScreen, single concentration. Transforming acidic coiled-coil-containing protein 3 (Homo sapiens), Q9Y6A5. AlphaScreen His-ARNT PAS-B/GST-TACC3 binding, luminescence; TACC3 fragment carries E629A point mutation. inhibition, % at 9.99 µM. actives 0.66% (n = 390,000). AID 623870, 2012;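 active means mean inhibition of replicates at least 50% and at least half of replicates each reaching 50%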
# PvdQ acylase: P. aeruginosa PvdQ acylase inhibitors, primary screen, biochemical, fluorescence, plate reader and imaging, single point | PvdQ acylase [Pseudomonas aeruginosa LESB58] | purified PvdQ acylase | inhibition, % at 10 µM | actives 0.063% (n = 340,000) | AID 488965, 2010; in the data active means inhibition above about 30%, passing the limit was not always enough
# rRNA inh HTS: reduced GFP signal of wild-type E. coli, primary screen, bacterial rRNA inhibitor project, GFP/RFP fluorescence, OD600, single point; E. coli WT GFP vs humanized-ribosome RFP mutants, 24 h; stronger effect = lower value; DMSO median 0, no signal -100; actives 1.6% (n = 350,000); GFP signal change (wild-type ribosome), % (no concentration beside the values);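 active means significant combined selectivity score with lowered wild-type GFP, culture density cut under 30%, mutant RFP and density less affected; inactive means any of these conditions unmet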
# A number is an active result; 0 = inactive; - = not tested or not shown; + = active, no number; ! = not active in a repeat. The list is not random: actives were taken first. Their share in the collection is about 2.1%.
SMILES,ERAP1 HTS inh,F508del corr,ARNT-TACC3 inh,PvdQ acylase,rRNA inh HTS
Fc1cccc(F)c1/C=N/NC(=S)Nc1cccnc1,0,0,0,0,0
Cc1c(CCOC(=O)c2ccccc2)sc[n+]1CC(=O)c1ccc(Br)cc1,0,-,0,0,-48
Cc1ccsc1C(=O)OCc1nnc(-c2ccccc2)o1,0,0,0,0,0
O=C(Nc1cccc(F)c1)N1CC(=O)N2[C@H](CO)[C@@H](c3ccc(C#Cc4cccnc4)cc3)[C@@H]2C1,0,0,-,-,0
O=C(O)COc1ccc(/C=C/c2ccc3cccc([N+](=O)[O-])c3n2)cc1,0,0,0,0,0
O=C(CCc1ccccc1)Nc1nnc(-c2cccs2)o1,0,0,0,0,0
CNC(=O)C1(c2ccccc2)CCCCC1,0,0,-,-,0
COCCn1c(N)c(N(Cc2ccccc2)C(=O)c2ccc3ccccc3c2)c(=O)[nH]c1=O,0,0,0,0,0
O=C(Nc1ccccc1)N1CCCCN2[C@H](CO)[C@H](c3ccc(C#Cc4ccccn4)cc3)[C@H]2C1,0,0,11,-,0
Cc1ccc2[nH]c(C(=O)N3CCCC(Nc4ccc(F)cc4)C3)cc2c1 (stereo not given),0,0,0,0,-34
CCc1nc(Nc2ccc(OC)cc2OC)c2oc3ccccc3c2n1,32.1,0,0,0,0
CCN(CC)CCOC(=O)C(Cc1ccco1)Cc1cccc2ccccc12 (stereo not given),0,0,0,0,-34
C[C@H]1CN([C@@H](C)CO)C(=O)c2ccccc2-c2ccccc2CO[C@@H]1CN(C)S(=O)(=O)c1ccccc1,-,-,-,-,0
COCC(=O)N(C)C[C@H]1Oc2cc(C#Cc3cccnc3)ccc2S(=O)(=O)N([C@H](C)CO)C[C@H]1C,0,0,+!,-,0
O=C(c1cccnc1)N1CC[C@@H]2[C@H](CO)Nc3ccc(-c4ccccc4)cc3[C@@H]21,0,0,0,-,0
O=C(O)/C=C/C(=O)Nc1ccc(Cl)cc1C(=O)c1ccccc1,0,0,0,0,-23
c1ccc(CSc2ncnc3ccccc23)cc1,0,0,0,0,0
S=C(NCCc1ccccn1)Nc1ccc(Cl)c(Cl)c1,-,-,0,0,-
Oc1c(Cl)cc(Cl)c(Cl)c1CN1CCOCC1,0,0,0,0,0
O=[N+]([O-])c1ccc(Cl)cc1C=NNc1ccccn1,0,0,0,0,0
CN(C)c1ccc(-c2cc(O)c3ncccc3c2)cc1,0,0,0,0,0
COc1ccc(S(=O)(=O)N[C@@H]2CC[C@@H](CCNC(=O)CN3CCOCC3)O[C@H]2CO)cc1,0,0,0,-,0
Cn1c(CSc2nc3ccc(Br)cc3[nH]2)nc2ccccc21,0,0,0,0,-21.6
CC1(C)Cc2c(c(-c3ccco3)nc3sc4c(NCCN5CCOCC5)ncnc4c23)CO1,0,9.7,-,0,0
NC(=O)c1cc(C(=O)c2cccc(Cl)c2Cl)c[nH]1,0,0,0,0,-48
CNC(=O)C[C@H]1CC[C@H]2[C@@H](COc3ccc(NC(=O)c4cnccn4)cc3C(=O)N2C)O1,-,0,0,-,0
FC(F)(F)c1ccc(NC(=S)NC2CCCCC2)cc1,0,0,0,0,-54
c1ccc(NCCc2ccccn2)cc1,0,0,0,0,0
CCOc1ccc(NC(=O)Nc2cccc(C)n2)cc1,0,0,0,0,0
O=C(C[C@@H]1C[C@H]2c3cc(NC(=O)c4cccnc4)ccc3O[C@H]2[C@@H](CO)O1)NCC1CC1,0,0,0,-,0
